The list is not random: actives were taken first. Their share in the collection is about 2.9%.
MRP resist rev – MRP-mediated drug resistance reversal; H69AR cells + 2 uM doxorubicin, CellTiter-Glo, 72 h; actives 0.04% (n = 85,000); differential viability (reversal), % at 10 µM; AID 602;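 active = viability drop by adding the cancer drug above about 55%, with treated viability meeting a 40% cutoff, limit read from the data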;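 also: viability without doxorubicin minus viability with 2 µM doxorubicin for each compound; larger differential means the compound sensitizes cells more to doxorubicin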
Smad3 inh – Smad3 (human) transcription factor binding inhibition; P84022; actives 0.29% (n = 88,000); TR-FRET Smad3/Dy647-FoxH1 peptide binding, europium anti-His; AID 630; inhibition, % at 25 µM;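 active = compounds that reduce the energy-transfer binding signal between the protein and its labelled peptide by more than half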;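 also: 0% = Smad3 plus labelled peptide maximal FRET and 100% = peptide-only background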
ERb coact inh – blocks coactivator binding to human estrogen receptor beta; TR-FRET ER-beta LBD / SRC1-Cy5 peptide binding; receptor agonist-loaded with 1 µM estradiol; inhibition, % at 25.6 µM; actives 1.3% (n = 86,000); AID 633;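 active = compounds whose percent inhibition of the receptor-coactivator binding signal exceeds about 50% in the single-dose screen, limit read from the data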;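 also: 0% = receptor plus peptide wells without compound and 100% = peptide-only wells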
Target sequence (Q92731 whole entry, looked up, the tested form may be a part): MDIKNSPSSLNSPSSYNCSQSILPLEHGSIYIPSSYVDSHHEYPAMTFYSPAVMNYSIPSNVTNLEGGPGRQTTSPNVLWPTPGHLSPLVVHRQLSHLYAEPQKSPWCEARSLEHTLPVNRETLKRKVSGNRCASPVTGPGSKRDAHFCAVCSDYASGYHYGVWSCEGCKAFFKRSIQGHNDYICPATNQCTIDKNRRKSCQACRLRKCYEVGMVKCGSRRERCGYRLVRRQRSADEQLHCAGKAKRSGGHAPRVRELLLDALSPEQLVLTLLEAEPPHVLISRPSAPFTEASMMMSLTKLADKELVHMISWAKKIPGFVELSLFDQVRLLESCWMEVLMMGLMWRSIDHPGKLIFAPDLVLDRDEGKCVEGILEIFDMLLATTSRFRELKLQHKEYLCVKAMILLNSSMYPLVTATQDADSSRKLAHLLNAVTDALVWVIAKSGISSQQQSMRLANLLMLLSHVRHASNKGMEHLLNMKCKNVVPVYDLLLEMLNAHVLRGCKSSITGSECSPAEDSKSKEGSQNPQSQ
ERa coact pot – enhances coactivator binding to human estrogen receptor alpha; P03372; TR-FRET ERalpha-LBD/SRC-Cy5 coactivator binding, 2 h; 100 = basal binding, no effect; coactivator binding (% of control), % at 25.6 µM; actives 1.3% (n = 86,000); AID 639; in the data active = activity above about 200%;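 also: binding measured in presence of low estradiol as agonist stimulus; 0% = peptide alone without receptor and 100% = receptor with peptide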
ERa SRC1 inh – ER-alpha (human) coactivator binding inhibition. TR-FRET ER-alpha LBD / SRC-1 peptide, estradiol-bound. inhibition, % at 25.6 µM. actives 1.7% (n = 86,000). AID 629; in the data active = inhibition above about 50%;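 also: 0% = receptor plus peptide control and 100% = peptide only without receptor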
MRP1 act – MRP-1 activation; H69AR cells + doxorubicin, viability rescue, CellTiter-Glo; viability increase, % at 10 µM; actives 0.61% (n = 140,000); AID 799;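 active = viability gain under doxorubicin at or above a set limit, the compound median plus 3 SD, cut at about 4.7% in these data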;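 also: MRP-1 overexpressing cells given doxorubicin 25 µM after compound pretreatment; 18-22 h compound pretreatment then 72 h with doxorubicin before readout; 0% = doxorubicin-only wells and 100% = vehicle-treated cells without doxorubicin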
Active calls of the source: *; x = no result shown; [ ] = remark or other dose.

SMILES	MRP resist rev	Smad3 inh	ERb coact inh	ERa coact pot	ERa SRC1 inh	MRP1 act
COc1ccc2nc(SCC(=O)N3CC(=O)Nc4ccccc43)c(C#N)cc2c1	x	x	x	x	x	0
CC(=O)Nc1cccc(NC(=O)c2sc3ncn(CC(=O)N4CCCCC4)c(=O)c3c2C)c1	x	x	x	x	x	0
C=CCc1c(C)nc(-c2ccccc2)nc1N/N=C/c1ccccc1	x	x	x	x	x	8.5*
CC(C)(N=NC(C)(C)C1=NCCN1)C1=NCCN1	x	22	x	x	x	x
CCCn1c(C)cc(/C=C(\C#N)C(=O)OCC(=O)Nc2ccc(OC)c(Cl)c2)c1C	x	x	x	x	x	9.4*
O=C(Nc1cnn(Cc2ccc(Cl)cc2Cl)c1)c1noc2c1CCCC2	9	8	-7	106	11	-3
Cc1csc2ncc(C(=O)N3c4ccccc4CC3C)c(=O)n12 (centres undefined)	13	2	87*	120	-6	-2
CN(C)CCn1c(CO)nc2c1c(=O)n(C)c(=O)n2C	x	8	x	x	x	x
COc1ccccc1S(=O)(=O)Cc1ccc(C(=O)N2CCCC2)o1	9	0	-12	208*	7	-2
CCOC(=O)Cc1csc(SCC(=O)NC2CCCCC2)n1	x	x	x	x	x	-1
CN1CCN(C(=O)C(Cc2ccccc2)NS(=O)(=O)c2ccc3c(c2)CCC(=O)N3)CC1 (centres undefined)	8	10	-3	119	-6	0
CCCCCSc1nc2c(cnn2-c2ccccc2)c(=O)[nH]1	-15	9	44	283*[fluorescence artefact?]	45	-2
CC12CCCCC1N(O)C(=O)C(=O)N2O (centres undefined)	x	x	x	x	x	0
Cc1nnc(Sc2nc3c(c(=O)n(C)c(=O)n3C)n2Cc2ccccc2Cl)s1	-13	6	1	102	64*[fluorescence artefact?]	x
Cc1oc(-c2ccccc2Cl)cc1-c1nn2c(-c3ccco3)nnc2s1	12	-4	52*[fluorescence artefact?]	166	58*	x
Cc1ccc(NC(=O)ON=C2CCCC2)cc1	x	x	x	x	x	-4
COC(=O)c1ccccc1NC(=O)c1cccs1	56*	-10	20	107	15	-1
O=C(CCSCCC(=O)NCc1ccco1)NCc1ccco1	4	10	57*[fluorescence artefact?]	93	59*[fluorescence artefact?]	-1
CCN(CC)C(=O)c1c[nH]c2ccc(S(=O)(=O)Nc3cc(C)cc(C)c3)cc2c1=O	18	9	24	26	56*	-2
CCCCOCCCNC(=O)c1c(-c2ccccc2)noc1C	14	-3	0	106	0	-2
CN(C)c1nc(-c2ccccn2)nnc1-c1ccccc1	-34	13	-12	104	58*[fluorescence artefact?]	-2
CC1=C(SCCC#N)S/C(=C2\SC(C)=C(SCCC#N)S2)S1	-3	4	53*	43	81*	-2
COC(=O)c1ccc(COc2cc(O)c3c(c2)OC(C)(C)CC3=O)cc1	6	-1	-14	94	-15	6.1*
Cc1cccc(NC(=O)CSc2nnc(-c3ccncc3)n2C)c1	7	-1	4	101	-5	0
C/C(=N\NC(=O)c1ccncc1)c1ccc2ccccc2c1O	x	15	x	x	x	x
SMILES	MRP resist rev	Smad3 inh	ERb coact inh	ERa coact pot	ERa SRC1 inh	MRP1 act
N#Cc1c(NCCN)nc(NCc2ccccc2)c2c1CCN(Cc1ccccc1)C2	-11	13	38	96	79*	x
Cc1ccc(NC(=O)c2ccc(-c3nn(C)c(=O)c4ccccc34)cc2)cc1	-28	3	17	138	36	1
O=C(O)c1ccccc1NS(=O)(=O)c1ccc2c3c(cccc13)C(=O)N2	x	x	x	x	x	0
CSc1ccc(S(=O)(=O)Nc2ccc(F)cc2)cc1	13	23	-1	31	67*[fluorescence artefact?]	-1
O=C(CSc1ncnc2c1oc1ccccc12)Nc1cccc(Cl)c1	-4	23	26	373*[fluorescence artefact?]	6	-2
CC(=O)Nc1ccc(-c2nnc(SCC(=O)n3c4c(c5ccccc53)CCCC4)n2C)cc1	-55	10	-15	256*	-24	-1
NCC(=O)NC1(C(=O)O)CCCC1	x	7	x	x	x	x
CN(C)CCN1C(=O)CC[C@@]2(C)C1=CC[C@H]1[C@H]2CC[C@@]2(C)[C@H]1CC[C@]2(C)O	x	-12	x	x	x	x
CN1CCc2c(sc3c2C(=O)NC(c2ccco2)N3)C1 (centres undefined)	-6	-2	9	91	-6	-2
O=C1Nc2ccccc2SC(c2ccccc2)C1O (centres undefined)	-13	-2	88*	15	95*	-1
CN(C)/C=N/c1c(C(=O)NCc2ccccc2)nnn1Cc1ccccc1	9	-7	-1	116	-3	2
CSc1nnc(C)c(=O)n1COC(=O)c1ccc(S(=O)(=O)N2CCOCC2)cc1	x	x	x	x	x	-2
C/C=C(/C(=C/C)c1ccc(O)cc1)c1ccc(O)cc1	-32	3	15	741*	10	-2
COc1ccccc1NS(=O)(=O)c1cc(NC(=O)c2ccc(Cl)nc2)ccc1Cl	x	x	x	x	x	-3
O=C(O)C[C@H](Cc1ccccc1)C(=O)O	x	-2	x	x	x	x
Cc1cc(NC(=O)CSc2nnc(-c3ccco3)o2)no1	x	5	0	255*[fluorescence artefact?]	2	-1
O=C(Oc1cccc(-c2cnc3ccccc3n2)c1)c1ccco1	-5	2	-16	311*	-1	-4
CCOc1ccccc1NC(=O)CSc1ncnc2c1oc1ccccc12	12	5	41	274*[fluorescence artefact?]	31	1
O=C(C1CCCN(c2ncccn2)C1)N1CCc2ccccc21 (centres undefined)	7	1	11	95	4	-3
COc1ccc(C(=O)Nc2ccc(N3CCCC3)cc2)cc1	3	-2	41	24	84*[fluorescence artefact?]	-1
CCCS(=O)(=O)O	x	0	x	x	x	x
CCOc1cccc(-c2nnc3sc(-c4ccco4)nn23)c1	-3	-14	2	244*	2	-3
COc1ccc2c(C)cc(SCC(=O)c3ccc4c(c3)OCO4)nc2c1	5	-4	12	300*[fluorescence artefact?]	16	-2
Cc1c(Cl)cc(C(C)(C)C)c(O)c1Cc1c(C)c(Cl)cc(C(C)(C)C)c1O	x	16	x	x	x	x
CCC(C(=O)NCc1ccco1)n1nc(-c2ccc(OC)cc2)ccc1=O (centres undefined)	4	-2	37	227*[fluorescence artefact?]	42	-1
COc1ccc(C2CC3(CC(C)(C)NC(SC)=N3)Oc3cc(O)cc(C)c32)cc1 (centres undefined)	x	x	x	x	x	-4
COc1cc2[nH]c(=S)n(N(C(C)=O)C(C)=O)c(=O)c2cc1OC	7	13	-78	201*[fluorescence artefact?]	-67	-2
O=C(NN1C(=O)/C(=C\c2cccnc2)SC1=S)C(c1ccccc1)c1ccccc1	x	x	x	x	x	5.5*
O=c1[nH]c(SCc2c(Cl)c(Cl)c(Cl)c(Cl)c2Cl)nc(=S)[nH]1	x	4	x	x	x	x
Cc1ccc(C)c(Cn2c(=O)n(CCC(=O)NCc3ccco3)c(=O)c3sccc32)c1	5	-17	-4	205*	20	-3
